The values below come from ChEMBL document CHEMBL3988442, “University of Dundee, Small-Polar-MMV Screening Library” (2021).

The assay addresses AMP-activated protein kinase, AMPK (Homo sapiens) (UniProt P54646+O43741+P54619+Q9UGJ0+Q9Y478+Q13131+Q9UGI9). Kind of assay: AMP-dependent Kinase enzyme assay. An in vitro enzyme assay that detects ADP turnover that is directly proportional to AMPK activity. This uses naive AMPK that is activated during the assay with MK-8722. Format: functional. Further details: scale not given: direction of the effect not stated beside the values. The conditions noted are these: 30 µM.
As to `O=C(NCc1cccnc1N1CCCC(O)C1)c1ccc2[nH]nnc2c1` (centres undefined), the Percent Effect was -3.08%.

Turning to `Nc1nc(O)cc(N2CCC(c3cc(Cc4ccccc4)n[nH]3)CC2)n1`, the Percent Effect was -82.1%. The same measure for `CC(C)NC(=O)N1CCCCCC1C1CCN(c2ncccn2)CC1` (centres undefined): -6.91%; for `Cc1cnn(CCNCC(=O)N2CCN(c3ncccn3)CC2)c1`: -6.6%; for `CCOCC(=O)N1CCC(C)(c2nccs2)CC1`: 6.62%.

On to `CN(C)c1cccc(C(=O)N2CCn3c(nnc3C3CC3)C2)c1`, for which the Percent Effect was -2.33%. The same measure for `CC(C)Cn1cc(NC(=O)c2cccc(N(C)C)c2)cn1`: 1.9%. The same measure for `Cc1nc(CNC(=O)c2cc(COc3cccc(F)c3)[nH]n2)n[nH]1`: 0.77%; for `Cc1cc(C(=O)NCCN2CCCCC2)nn1C(C)(C)C`: 24.9%. The same measure for `O=C(CCc1nnc(-c2ccsc2)o1)NCC1CCN(C2CC2)C1` (centres undefined): 4.06%; for `CCn1nc(C)c(NC(=O)CN(C)C(C)c2ccon2)c1C` (centres undefined): -1.21%; for `CC(=O)c1cnc(NCCN2CCCC2)nc1C`: -8.98%. With `Cc1ccc2nc(CN3CCCCC3C(=O)N3CCOCC3)cn2c1` (centres undefined), the Percent Effect was determined as 8.07%.

As for `NC(=O)c1cc(C2CCCN(Cc3ccc4c(c3)OCCO4)C2)n[nH]1` (centres undefined), the Percent Effect is 3.64%. The same measure for `CC(CNC(=O)CCCn1cncn1)N1CCc2ccccc2C1` (centres undefined): 14.6%; for `CS(=O)(=O)C1(CNCc2cccc(-n3cccn3)c2)CCOCC1`: 3.19%. For `O=C(NCC(O)c1cccc(F)c1)C1CCN(C(=O)C2CCC2)CC1` (centres undefined), the Percent Effect was -3.62%. As to `CN1CCCC(CCC(=O)NCCc2nnc(N)s2)C1` (centres undefined), the Percent Effect is -1.67%. Next, `COCCC(=O)N(C)CCC1=CCN(C)CC1`: -12.9%; `Cc1nc2c(c(NCCc3nccs3)n1)CCN(CC1CC1)CC2`: 6.45%; `CCc1ncc2c(n1)CN(c1nnc(C)c(C)c1C#N)CC2`: -14.7%. Next, `Fc1cc(CCNc2ccc3nccn3n2)c2c(c1)COCO2`: 17.6%; `CC(C)(CNc1c(C#N)cnc2ccc(Cl)cc12)C(N)=O`: 6.25%; `c1ccc(CCN2CCN(C3CCOC4(CCOCC4)C3)CC2)cc1` (centres undefined): -8.46%. The same measure for `COc1ccccc1N1CCCC(NC(=O)Nc2cccnc2)C1` (centres undefined): -1.53%; for `Cc1nnsc1CNC(=O)Nc1cccc(N2CCN(C)C2=O)c1`: -11%; for `CC(NC(=O)C1CCCCC1)c1cc(O)nc(-c2cccnc2)n1` (centres undefined): 5.58%.

For `CCC(C)c1csc(NC(=O)c2sc(-c3nnc[nH]3)nc2C)n1` (centres undefined), the Percent Effect is 12.2%. `CCc1nnc2n1CCN(C(=O)C(C)Oc1ccc(C#N)cc1)C2` (centres undefined): the Percent Effect stood at 10.6%. Consider `CCSc1cc(C(=O)N(CC(F)F)C(C)C)ccn1`, for which the Percent Effect was determined as 2.16%. The same measure for `CCc1cc(N2CCC(NCc3ccc(C)o3)CC2)ncn1`: 6.83%.

Consider `Cc1nn(-c2ccccc2)c2nc(C(C)(C)CN3CCN(C)CC3)[nH]c12`, for which the Percent Effect is 9.98%. The same measure for `CC(=O)N[C@H]1CCO[C@@H](c2cccc(NC(=O)Cc3ccccc3)c2)C1`: 7.18%. For the molecule `CCCC1COCCN1Cc1ccc(NC(C)=O)cc1` (centres undefined), the Percent Effect was -4.72%. Take `Cc1csc(C(=O)N2CCC(S(C)(=O)=O)CC2)c1`: the Percent Effect is -2.86%.

Consider `Cc1cc(NC(=O)N2CCC[C@@H]2CO)nn1-c1ccccc1Cl`, for which the Percent Effect is 3.2%.

As for `CCCC1COCCN1Cc1ccc(C(=O)O)cc1` (centres undefined), the Percent Effect is -3.74%. Consider `Cc1c(NC(=O)N(C)CCO)cccc1OC1CCCC1`, for which the Percent Effect is -3.01%. Next, `CN(C)C(=O)c1cncnc1-c1ccc(CNC(=O)C2CCCO2)cc1` (centres undefined): -0.401%.
